TexasRed fluor – Texas Red fluorescence interference in TRb-SRC2 counter-screen; 280,000 compounds, 0.29% hits; Potency, µM (highest dose often 106 µM), for inactives: at the top dose fluorescence change, negative = quenching; TRb/SRC2 Texas Red total fluorescence interference; active = well fitted curve in either direction with a large enough effect; inconclusive = small, poorly fitted or top-dose-only effect
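Human TRβ ligand-binding domain (0.6 uM) and Texas Red SRC2 peptide (20 nM) in Tris buffer with 1 uM T3 and 5% DMSO were incubated with pinned compound for 5 hr at ambient temperature. Total fluorescence was computed as S + 2P (555/632 nm).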
Tau FP inhib – inhibitors of human tau fibril formation | P10636 | K18 P301L tau heparin fibrillization, Alexa594 FP, 6 h | Potency, µM (titrated, usually from 57.7 µM), for the others: top-dose activity, negative = inhibition, actives largely listed as inhibitors | 280,000 compounds, 0.39% hits | AID 1468; also: nearly all actives have a fitted effect of over 55% in size
Target sequence (P10636 561-689 P618L limits assumed): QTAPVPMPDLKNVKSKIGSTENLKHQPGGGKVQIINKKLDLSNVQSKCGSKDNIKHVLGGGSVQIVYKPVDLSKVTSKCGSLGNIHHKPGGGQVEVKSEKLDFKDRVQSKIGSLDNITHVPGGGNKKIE
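Compound effects on tau fibrillization are measured by Alexa 594 fluorescence polarization (ex 555, em 632 nm). K18 P301L tau is used at 15 uM with 0.24 uM labeled tracer, and 20 uM heparin induces aggregation over 6 hr at 37 C.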
Tau fluor cs – counter-screen for tau fibril formation inhibitors | 280,000 compounds, 0.93% hits | tau K18 P301L Alexa594 fluorescence, heparin fibrillization | Potency, µM (series often up to 57.7 µM), for the others: at the top dose activity change, negative = decrease | AID 1463; also: nearly all actives have a fitted effect of over 55% in size
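Human tau K18 P301L (15 uM unlabeled, 0.24 uM Alexa 594-labeled) in 100 mM sodium acetate pH 7 with 20 uM heparin, 6 hr at 37 C. ThT 30 uM added, 1 hr ambient; Alexa 594 FP and total fluorescence read at 555/632 nm.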
TRb SRC2 PPI – inhibitors of human thyroid hormone receptor beta-SRC2 interaction; P10828; TRbeta-SRC2 peptide binding, fluorescence polarization; receptor liganded with 1 µM T3; Potency, µM (series often up to 106 µM), inactives show at the highest dose activity change, negative = inhibition, actives largely listed as inhibitors; 280,000 compounds, 0.065% hits; AID 1469;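 also: plate controls were bound peptide for no effect and peptide without receptor for full effect; nearly all actives have a fitted effect of over 50% in size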
Target sequence (P10828 whole entry, looked up): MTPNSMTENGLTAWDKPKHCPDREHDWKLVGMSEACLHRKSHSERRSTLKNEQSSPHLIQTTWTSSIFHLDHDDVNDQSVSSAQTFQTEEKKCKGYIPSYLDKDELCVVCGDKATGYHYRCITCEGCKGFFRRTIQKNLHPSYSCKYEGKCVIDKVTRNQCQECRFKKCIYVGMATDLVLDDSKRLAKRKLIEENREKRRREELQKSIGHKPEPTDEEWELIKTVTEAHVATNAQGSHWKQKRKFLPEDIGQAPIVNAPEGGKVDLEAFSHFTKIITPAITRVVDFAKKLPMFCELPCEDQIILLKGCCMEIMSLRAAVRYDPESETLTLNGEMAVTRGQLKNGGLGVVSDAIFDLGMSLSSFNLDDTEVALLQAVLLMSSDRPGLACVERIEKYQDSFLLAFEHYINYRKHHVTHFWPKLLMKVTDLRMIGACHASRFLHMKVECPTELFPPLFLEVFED
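Each compound concentration gave % activity, normalized to unbound and bound Texas Red SRC2 controls, from polarization read after 5 hr ambient incubation with T3-loaded human TRb LBD.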
Tau fibril ThT – tau fibrillization inhibition (ThT binding) | P10636 | recombinant tau K18 P301L (four-repeat tau fragment), heparin-induced fibrillization, ThT fluorescence | Potency, µM (titrated, usually from 57.4 µM), without a hit: at the highest dose activity, negative = inhibition, actives largely listed as inhibitors | 270,000 compounds, 2.1% hits | AID 1460; also: nearly all actives have a fitted effect of over 55% in size
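Heparin-induced (20 uM) aggregation of recombinant human K18 P301L tau, 15 uM unlabeled with 0.24 uM labeled, pH 7 acetate buffer, 6 hr at 37 C with compound. Fibrils quantified by 30 uM ThT fluorescence after 1 hr ambient incubation.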
An asterisk follows results filed as active; ? = inconclusive; . = no result given; [ ] = remark or other dose. Most compounds without a hit are left out; they make up all but 3% or so of the library. Unless noted, calls follow the shape of the dose curve; as a rule, active = well fitted curve in the direction sought with a large enough effect; inconclusive = small, poorly fitted or top-dose-only effect, or another doubt; inactive = no such curve, though single readings can be large; an effect the other way counts as inactive or inconclusive. Unless noted, % is scaled to controls: 0 for no effect and ±100 for the full control effect; potency is read from the fitted curve at half-maximal effect.

SMILES	TexasRed fluor	Tau FP inhib	Tau fluor cs	TRb SRC2 PPI	Tau fibril ThT
Cc1ccc(C)n1-c1cc([N+](=O)[O-])ccc1-n1ccnc1	-4.2%	2.0%	-8.4%	-3.1%	-6.4%
O=C(CNC(=O)c1ccco1)N=Nc1c(O)n(CCc2ccccc2)c2ccccc12	-2.1%	-5.8%	-16.6%	-0.6%	?
CN=C(Nc1cc(Cl)ccc1Cl)SC1CC(=O)N(c2ccc(C(=O)OC)cc2)C1=O (configuration not stated)	-10.3%	28.2µM*	?	2.8%	6.8%
Cc1ccc(CNC(=O)Cn2nc(C)n3cccc3c2=O)cc1	-0.6%	?	-19.5%	-7.0%	9.3%
CN(C)c1ccc(N=Nc2ccccc2C(=O)OCC(=O)N2CCCCCC2)cc1	-1.0%	12.5%	-21.4%	0.6%	8.91µM*
COc1ccc(Nc2nc(-c3ccc4c(c3)NC(=O)CO4)cs2)cc1	-3.1%	-1.6%	12.6µM*[quencher]	-2.8%	7.94µM*
CC(C)CO/N=C1/C[C@@H](O)[C@@H](O)[C@@H]2[C@@H]3C(=O)N(C(C)(C)C)C(=O)[C@H]3CC[C@@H]12	-17.3%[11.2 µM]	-1.7%[11.6 µM]	-2.6%[11.6 µM]	0.4%[11.2 µM]	-3.1%[11.5 µM]
COc1ccc(Nc2sc(C(=O)c3ccc(Cl)cc3)c(N)c2C(=O)Nc2ccccc2OC)cc1	-4.8%	-1.8%	?	-6.5%	22.4µM*
O=C(O)CSc1cc(C(=O)c2ccccc2O)cn2c(=O)c3c(-c4ccccc4)csc3nc12	-5.3%	-4.4%	-12.4%	16.5%	25.1µM*
CC1=Nc2ccccc2/C1=C\c1nc(-c2ccc(F)cc2)oc1O	15.0%	?	10µM*[quencher]	-22.9%	7.08µM*
Cc1cc(C)cc(NS(=O)(=O)c2ccc3[nH]cc(C(=O)NC4CCCCC4)c(=O)c3c2)c1	-1.3%	7.94µM*	?	0.5%	?
Cc1ccc(-c2cc(-c3cccc(F)c3)n[nH]2)c(O)c1	1.8%	?	?	4.1%	?
CC(O)CNc1nc2sc3c(c2c(=O)n1CCc1ccccc1)CCCCC3 (configuration not stated)	7.3%	12.0%	10µM*[quencher]	0.8%	?
O=C(NC(=S)Nc1ccc(N2CCOCC2)c(Cl)c1)c1cccs1	-3.2%	-2.5%	-29.8%	10.7%	-17.6%
CC1(C)C(C=C(Cl)Cl)[C@H]1C(=O)OCc1cccc(Oc2ccccc2)c1 (some centres not stated)	0.2%[201 µM]	.	.	6.6%[201 µM]	.
COc1cccc2c1N(C)C(=O)CC21C=CC(=O)C=C1	-0.4%	.	.	1.4%	.
COc1cc2c(cc1OC)n(CC(=O)c1cccc(Cl)c1)c(=O)n1nc(CCn3nc(C)cc3C)nc21	-16.3%	-8.1%	7.8%	-3.7%	10.3%
[O-]/C(=C(\C(=S)Nc1ccc(SC(F)F)cc1)[n+]1cccc(CO)c1)c1ccc(Cl)s1	0.6%	-12.1%	?	-4.6%	25.1µM*
COC(=O)c1c(-c2cccs2)csc1NC(=O)c1ccc(C)cc1	-9.8%	?	-24.7%	0.3%	31.6µM*
C/C=C1\COC(C(=O)NCCOCCO)(C(F)(F)F)C=C1C=C1CCCCC1 (configuration not stated)	-0.7%	.	.	-12.2%	.
COc1cccc(C(=O)/C(C#N)=N/Nc2cccc(-c3ccnc(C)n3)c2)c1	-11.1%	-2.4%	?	-1.4%	5.01µM*
COC(=O)c1cccc(NC2=NS(=O)(=O)c3ccccc32)c1	-1.4%	-18.3%	-9.1%	-0.4%	-10.0%
COc1cccc(NS(=O)(=O)c2ccc3[nH]cc(C(=O)NC4CCCCC4)c(=O)c3c2)c1	-0.7%	7.08µM*	3.55µM*[quencher]	-3.4%	?
Cc1cc(-c2ccc(C)c(S(=O)(=O)N3CCN(c4cccc(C(F)(F)F)c4)CC3)c2)on1	-1.2%	?	-17.4%	-3.8%	8.8%
C=CC[C@@](C(C)=O)(C(=O)OC)C(NC(=O)OC(C)(C)C)c1ccccc1 (some centres not stated)	0.0%	10.0%	-22.3%	6.6%	?
SMILES	TexasRed fluor	Tau FP inhib	Tau fluor cs	TRb SRC2 PPI	Tau fibril ThT
OC1CCCCCCCCCCC1	-2.6%[201 µM]	.	.	1.0%[201 µM]	.
Cc1[nH]c2ccccc2c1/C=N\NC(=O)CNc1ccc2c(c1)OCO2	-5.2%	-1.7%	?	1.3%	15.8µM*
CC(C)CC(=O)Nc1nnc(S(=O)(=O)N2CCCCCC2)s1	4.6%	-2.4%	-3.2%	-6.3%	2.82µM*
O=[N+]([O-])c1cc(/C=N\Nc2nc(-c3ccccc3)cs2)ccc1O	-14.3%	?	10µM*[quencher]	-4.3%	3.16µM*
Oc1c(C=Nc2ccc(Cl)cn2)sc2ccccc12	-0.2%	4.6%	-13.8%	3.9%	?
O=[N+]([O-])c1cccc(/C=N\N=C2c3ccccc3-c3ccccc32)c1O	?	8.5%	?	-4.7%	5.01µM*
CC(C)N=c1scc(-c2ccco2)n1/N=C/c1ccc(O)c(O)c1	-1.2%	?	14.1µM*[quencher]	-0.2%	14.1µM*
CCCCCCN1C(=O)C(O)=C(C(C)=O)C1c1ccccc1[N+](=O)[O-] (configuration not stated)	-2.7%	-2.7%	-4.2%	-7.5%	-2.1%
O=C(Nc1cccc(Cl)c1)Nc1ccc2c(c1)OCO2	1.5%	16.0%	14.1µM*[quencher]	4.9%	?
Cc1cccc(C(=O)NCC(=O)OCc2cc(=O)n3nc(CC(C)C)sc3n2)c1	-2.8%	2.8%	5.9%	-4.9%	-2.5%
CCc1ccc(NC(=O)Cn2cnc3nc4c(cc3c2=O)CCCC4)cc1	4.1%	-7.3%	-1.6%	0.0%	8.3%
O=C(Nc1ccc2nc(-c3ccco3)c(-c3ccco3)nc2c1)NC1CC1	35.5µM*[quencher]	?	12.6µM*[quencher]	10.8%	7.08µM*
CCOc1ccc(/C=C2\SC(=S)N(N3C(=O)C4CC4C3=O)C2=O)cc1 (configuration not stated)	-1.9%	1.8%	-13.5%	11.0%	?
N#C/C(=C/c1ccc(N2CCOCC2)o1)c1ccc(Br)cc1	8.4%	?	?	4.4%	14.1µM*
CCOC(=O)c1c(C)[nH]c(CCC(=O)NCc2cccc(C)c2)c1C	-0.5%	10.2%	-14.4%	-3.4%	-9.3%
Cc1cccc(NC2=C/C(=N/S(=O)(=O)c3cccs3)c3ccccc3C2=O)c1	-4.0%	4.5%	-3.5%	-1.0%	15.3%
CCOc1ccccc1Nc1nc(-c2sc(NC(=O)c3ccc([N+](=O)[O-])cc3)nc2C)cs1	-0.3%	?	7.94µM*[quencher]	6.8%	3.55µM*
CCOC(=O)c1ccccc1NC(=O)Nc1ccc(OC)c(OC)c1	2.7%	8.6%	6.5%	6.1%	6.8%
Cc1ccc(O)c(-c2cc(-c3cccc(F)c3)n[nH]2)c1	-7.5%	?	31.6µM*[quencher]	6.6%	-11.8%

From PubChem BioAssay
